Methyltransferases = Primary Screen for Target Class Profiling of Small Molecule Inhibitors of Methyltransferases; 25,000 compounds, 3.9% hits; AID 1745853, 2022; purified enzyme, MTase-Glo SAH luminescence; active compounds read low; calls only at 40 µM; call rule not given here
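Each enzyme was assayed with SAM and its substrate. SAH formation detected by MTase-Glo luminescence; single-point 40 uM screen[…].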
The depositor's hits bear a star; i = inactive; + = active, no number; ! = not active in a repeat. Only a selection was taken, and hits are over-represented in it overall. % is scaled to controls: 0 for no effect and ±100 for the full control effect.

SMILES	Methyltransferases
Cc1cnc(CCNC(=O)Cc2ccncc2)n1CC1CC1	i
CCC(C)NC(=O)c1ccc2c(=O)n(C(C)C)c3nn(CC(=O)c4cc(C)ccc4C)c(=O)n3c2c1 (stereo not drawn)	i
CC(C)OCCCn1c(=O)c2ccccc2n2c(=O)n(CC(=O)NC3CCCCC3)nc12	i
CCN(CC)c1ncccc1CNC(=O)Nc1cccc(OC)c1	i
CC1(C(=O)NC2CCCCCC2)Cn2c(cc3sccc32)C(=O)N1Cc1ccc(F)cc1 (stereo not drawn)	i
Oc1ccc(/C=C/c2cc(O)cc(O)c2)cc1	i
CC(=O)Nc1c2n(c3ccc(F)cc13)CC(C)(C(=O)NC1CCCCC1)N(Cc1cccs1)C2=O (stereo not drawn)	i
CCCn1c(=O)c2ccccc2n2c(=O)n(CC(=O)Nc3ccc4c(c3)OCCO4)nc12	i
COc1ccc2cc3n(c2c1)CC(C)(C(=O)NC1CCCC1)N(Cc1cccnc1)C3=O (stereo not drawn)	i
O=C(O)CCc1cc2ccoc2cc1O[C@@H]1O[C@H](CO)[C@@H](O)[C@H](O)[C@H]1O	i
CCOc1ccc(CN2C(=O)c3cc(-c4ccco4)nn3CC2(C)C(=O)NC2CCCCCC2)cc1 (stereo not drawn)	i
CC1c2cccn2CCN1C(=O)Nc1cccc(Cl)c1 (stereo not drawn)	i
N.N.O=C(O)C1(C(=O)O)CCC1.[Pt+2]	+
CCOC(=O)c1cc2n(n1)CC(C)(C(=O)NC1CCCCCC1)N(Cc1ccc(OCC)cc1)C2=O (stereo not drawn)	i
CC1CCN(S(=O)(=O)c2ccc3c(c2)oc(=O)n3CC(=O)N2CCC(Cc3ccccc3)CC2)CC1	i
CC1(C(=O)NC2CCCCCC2)Cn2nc(-c3ccco3)cc2C(=O)N1CCc1ccccc1 (stereo not drawn)	i
O=C(O)CC1(O)C(=O)Nc2ccccc21 (stereo not drawn)	+
COc1ccc(NC(=O)CCc2nnc3n(CCc4ccccc4)c(=O)c4ccccc4n23)cc1OC	i
Cc1cccc(CNC(=O)C2(C)Cn3cnc(C(=O)NC4CCCC4)c3C(=O)N2C2CC2)c1 (stereo not drawn)	i
Cc1ccc([N+](=O)[O-])cc1S(=O)(=O)N(C)/N=C/c1cnc2ccc(Br)cn12	+
CCCn1c(=O)c2ccc(C(=O)NC(C)C)cc2n2c(SCC(=O)Nc3ccccc3F)nnc12	i
O=[N+]([O-])c1ccc(CNc2nc(NCc3cccc(C(F)(F)F)c3)nc3nc[nH]c23)cc1	+!
Cc1nc(CN(C)c2ncnc3ccc(-c4ccc5c(c4)OCO5)cc23)cs1	+
COC(=O)c1cc2n(n1)CC(C)(C(=O)NC1CCCCCC1)N(c1cc(C)ccc1C)C2=O (stereo not drawn)	i
CCn1c(=O)sc2cc(NS(=O)(=O)c3ccc4c(c3)n(C)c(=O)n4C)ccc21	i
SMILES	Methyltransferases
Cc1ccc(NC(=O)N2CCC(n3c(C)cnc3-c3cccnc3)C2)cc1C (stereo not drawn)	i
C[C@H](Nc1cc2c(-c3ccc4c(c3)OCO4)noc2cn1)c1ccccc1	+
C=CC(=O)Nc1cccc(Nc2nc(Nc3ccc(Oc4ccnc(C(=O)NC)c4)cc3)ncc2F)c1	+
Cn1c2ccc(NC(=O)c3ccccc3)cc2c(=O)n2nc(C(=O)O)cc12	i
CCC1c2ccc(C)n2CCN1C(=O)NCc1cccc(OC)c1 (stereo not drawn)	i
COC(=O)COc1cc2oc(=O)cc(-c3ccccc3)c2cc1Cl	i
Cc1cc2c(cc3n2CC(C)(C(=O)NC2CCCCCCC2)N(CCc2ccccc2)C3=O)o1 (stereo not drawn)	i
Cc1ccc(C(=O)N(Cc2ccccc2)S(=O)(=O)c2ccc3c(c2)n(C)c(=O)n3C)cc1	i
O=C(O)c1ccc2c(c1)nc(Nc1cccc(Cl)c1)c1ccncc12	+
NCC(O)c1ccc(O)c(O)c1 (stereo not drawn)	+
O=C(CSc1nnc2n(CCc3ccccc3)c(=O)c3ccccc3n12)Nc1ccc(Cl)cc1	i
Cc1ccc(Cn2nc3n(Cc4ccc(F)cc4)c(=O)c4ccccc4n3c2=O)cc1	i
CCOc1ccc(CNC(=O)c2cc3n(n2)CC(C)(C(=O)NC2CCCCCC2)N(C)C3=O)cc1 (stereo not drawn)	i
CCc1cccc(NC(=O)Cn2nc3n(C(C)C)c(=O)c4ccc(C(=O)NC(C)C)cc4n3c2=O)c1	i
CCOC(=O)c1cc2n(n1)CC(C)(C(=O)NC1CCCC1)N(c1cc(Cl)ccc1OC)C2=O (stereo not drawn)	i
COc1cccc(CNC(=O)C(C)n2ccc3cc(S(=O)(=O)N4CCCC4)ccc32)c1OC (stereo not drawn)	i
CC(C)OCCCNC(=O)C1(C)Cn2c(cc3ccccc32)C(=O)N1CCc1cccs1 (stereo not drawn)	i
Cc1ccc(Cn2nc3n(C(C)C)c(=O)c4ccc(C(=O)NCC(C)C)cc4n3c2=O)cc1	i
CC1CCN(C(=O)CCc2nnc3n(Cc4ccc(Cl)cc4)c(=O)c4ccccc4n23)CC1	i
CCCn1c(=O)c2ccc(C(=O)NC(C)CC)cc2n2c(=O)n(CC(=O)Nc3ccc(C)c(F)c3)nc12 (stereo not drawn)	i
CCC1c2ccc(C)n2CCN1C(=O)Nc1ccc(F)cc1F (stereo not drawn)	i
Cn1cc(-c2cnc3ccc4ccc(CS(=O)(=O)NCc5ccccn5)cc4c(=O)c3c2)cn1	+
CC(=O)Nc1c2n(c3ccc(F)cc13)CC(C)(C(=O)NC1CCCC1)N(c1ccccc1C)C2=O (stereo not drawn)	i
Cc1ccc(Cn2c(=O)c3ccccc3n3c(CCC(=O)N4CCN(C5CCCCC5)CC4)nnc23)cc1	i
Cc1ccc(CNc2ncnc3ccc(-c4ccc(CO)o4)cc23)o1	+
Cc1csc(CN(C)C(=O)CC(c2ccccc2)c2ccc3c(c2)OCO3)n1 (stereo not drawn)	i
OCc1ccccc1O[C@@H]1O[C@H](CO)[C@@H](O)[C@H](O)[C@H]1O	i
CCCC1c2cccn2CCN1C(=O)Nc1ccccc1 (stereo not drawn)	i
NC(Cc1c[nH]c2ccccc12)C(=O)O (stereo not drawn)	i
